Consider eight molecules from PubChem BioAssay (NCI).

Among the test systems are K-562 leukemia; MALME-3M melanoma; MDA-MB-231 breast; RXF 393 renal; SF-268 CNS; SF-539 CNS; UACC-257 melanoma; M14 melanoma; HCT-15 colon; HT29 colon; SNB-75 CNS; SNB-19 CNS; U251 CNS; PC-3 prostate; SK-MEL-5 melanoma; UACC-62 melanoma; LOX IMVI melanoma; SK-MEL-28 melanoma; SK-MEL-2 melanoma; SF-295 CNS.
What all share (test): NCI-60 one-dose screen, 48 h (100 = growth as untreated, 0 = no growth, -100 = all killed)
Holding throughout (settings): 10 µM unless noted

About 83,000 compounds went through this panel and 20% of them were active in at least one assay; those are over-represented in the sample as a whole.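 Growth was measured after 48 h exposure to one concentration of compound in 96-well plates. Values under 10 count as active.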 A number with no mark means an inactive call. Calls of active or inactive are those of the source.

For `O=C1/C(=N/O)CCc2ccccc21`, the growth was 19.4% in the test with K-562 leukemia; 91.7% in the test with MALME-3M melanoma; 79.7% with MDA-MB-231 breast; 96.7% in the test with RXF 393 renal; 91% in the test on SF-268 CNS; 88.5% with SF-539 CNS. The growth was 90.7% in the test with UACC-257 melanoma; 104% in the test on M14 melanoma; 102% with HCT-15 colon; 101% in the test on HT29 colon; 82.2% in the test on SNB-75 CNS; 100% in the test with SNB-19 CNS. The growth is 103% in the test on U251 CNS; 59.8% with PC-3 prostate; 102% in the test on SK-MEL-5 melanoma; 87.6% in the test on UACC-62 melanoma; 76.5% in the test on LOX IMVI melanoma; 121% in the test on SK-MEL-28 melanoma. For the same molecule, the growth with SK-MEL-2 melanoma was 113%.
`O=C1C2C3C=CC(O3)C2C(=O)N1Nc1ccccc1` (configuration not stated): the growth in the test with K-562 leukemia was 103%; in the test on MALME-3M melanoma, 120%; with MDA-MB-231 breast, 99.8%; in the test with RXF 393 renal, 119%; in the test on SF-268 CNS it was 102%; in the test on SF-295 CNS it was 107%. Further, the growth with UACC-257 melanoma is 104%; with M14 melanoma it was 104%; in the test on HCT-15 colon, 104%; in the test with HT29 colon, 112%; in the test with SNB-75 CNS it was 93.3%; with SNB-19 CNS, 111%. Moreover, the growth was 109% with U251 CNS; 97.5% with PC-3 prostate; 109% in the test on SK-MEL-5 melanoma; 100% in the test on UACC-62 melanoma; 98% with LOX IMVI melanoma; 105% in the test on SK-MEL-28 melanoma. Besides, in the test with SK-MEL-2 melanoma, the growth is 133%.
Regarding `O=C(O)c1ccccc1C(=O)OC1CCCC2CCCC21` (configuration not stated), the growth in the test with K-562 leukemia is 102%; with MALME-3M melanoma, 133%; with MDA-MB-231 breast, 121%; in the test on RXF 393 renal it was 104%; with SF-268 CNS, 106%; with SF-539 CNS, 102%. For the same molecule, the growth with UACC-257 melanoma is 105%; in the test on M14 melanoma it was 115%; in the test on HCT-15 colon, 92.1%; in the test on HT29 colon, 100%; in the test on SNB-75 CNS it was 96.5%; in the test with SNB-19 CNS, 104%. For the same molecule, the growth in the test with U251 CNS is 114%; in the test on PC-3 prostate, 97.5%; with SK-MEL-5 melanoma, 104%; in the test on UACC-62 melanoma, 97%; in the test with LOX IMVI melanoma, 95.1%; in the test on SK-MEL-28 melanoma, 109%. Also, the growth in the test with SK-MEL-2 melanoma is 136%.
For the molecule `CCOC(Cc1c(N)[nH]c(=S)[nH]c1=O)OCC`, the growth was 98.5% in the test with K-562 leukemia; 99.5% with MALME-3M melanoma; 111% in the test on MDA-MB-231 breast; 108% in the test with RXF 393 renal; 111% with SF-268 CNS; 99.4% in the test on SF-539 CNS. Further, the growth was 103% with UACC-257 melanoma; 105% with M14 melanoma; 106% in the test with HCT-15 colon; 99.2% with HT29 colon; 96.7% with SNB-75 CNS; 106% with SNB-19 CNS. Besides, the growth was 103% in the test with U251 CNS; 95.3% with PC-3 prostate; 95.5% in the test on SK-MEL-5 melanoma; 104% in the test with UACC-62 melanoma; 95.3% in the test on LOX IMVI melanoma; 102% with SK-MEL-28 melanoma. The growth in the test with SK-MEL-2 melanoma is 124%.
Regarding `Cc1cc(O)c2c(c1)C[C@H]1[C@@H]3CC[C@H]4CC(=O)CC[C@]4(C)[C@H]3CC(=O)[C@]21C`, the growth was 53.3% in the test with K-562 leukemia; 92.8% with MALME-3M melanoma; 86% with MDA-MB-231 breast; 94.1% in the test on RXF 393 renal; 87.6% in the test with SF-268 CNS; 73.3% in the test with SF-539 CNS. The growth with UACC-257 melanoma was 100%; in the test with M14 melanoma it was 80.9%; with HCT-15 colon, 45.3%; with HT29 colon, 67.6%; in the test on SNB-75 CNS it was 98.4%; in the test on SNB-19 CNS it was 94.5%. Moreover, the growth is 81.6% in the test on U251 CNS; 80.9% in the test with PC-3 prostate; 73.3% with SK-MEL-5 melanoma; 57.4% in the test with UACC-62 melanoma; 85.1% with LOX IMVI melanoma; 101% in the test on SK-MEL-28 melanoma. The growth in the test on SK-MEL-2 melanoma is 83.3%.
`COc1ccc(-c2nnc(COc3ccc(NC(=O)Nc4cc(C(F)(F)F)cc(C(F)(F)F)c4)cc3F)o2)cc1`: the growth is 9.15% (active) in the test with K-562 leukemia; -16.5% (active) in the test with MALME-3M melanoma; -22.6% (active) in the test on MDA-MB-231 breast; 16.3% in the test on RXF 393 renal; 18.8% with SF-268 CNS; 20.3% with SF-539 CNS. Moreover, the growth with UACC-257 melanoma is 0.873% (active); with M14 melanoma it was 18%; in the test on HCT-15 colon, 10%; with HT29 colon it was 2.11% (active); in the test on SNB-75 CNS, 16.7%; in the test with SNB-19 CNS, 14.4%. Further, the growth with U251 CNS was 0.294% (active); in the test on PC-3 prostate, -12.8% (active); in the test with SK-MEL-5 melanoma, -21.4% (active); in the test with UACC-62 melanoma, 16.4%; with LOX IMVI melanoma it was -15% (active); in the test on SK-MEL-28 melanoma, 16.6%. Besides, the growth in the test on SK-MEL-2 melanoma was -32.9% (active).
Turning to `C/C(=N/N=C(N)N)c1ccc(N)cc1`, the growth was 94.6% in the test with K-562 leukemia; 115% in the test with MALME-3M melanoma; 104% with MDA-MB-231 breast; 98.5% in the test on RXF 393 renal; 114% in the test on SF-268 CNS; 96.3% in the test with SF-539 CNS. Moreover, the growth in the test on UACC-257 melanoma was 150%; with M14 melanoma it was 95.9%; with HCT-15 colon, 115%; with HT29 colon, 103%; in the test with SNB-75 CNS it was 102%; in the test with SNB-19 CNS, 96.3%. Besides, the growth with U251 CNS is 99.3%; with PC-3 prostate, 92.1%; in the test with SK-MEL-5 melanoma it was 107%; with UACC-62 melanoma it was 105%; in the test on LOX IMVI melanoma it was 96.6%; in the test on SK-MEL-28 melanoma, 110%. Further, the growth in the test with SK-MEL-2 melanoma is 154%.
For `O=C(Nc1ccc(OCc2nnc(-c3ccccc3)o2)c(F)c1)Nc1ccc(Cl)c(C(F)(F)F)c1`, the growth with K-562 leukemia was 12.9%; in the test on MALME-3M melanoma it was 8.78% (active); with MDA-MB-231 breast it was 29.3%; with RXF 393 renal it was 45.9%; in the test with SF-268 CNS, 36.2%; with SF-539 CNS it was 36.1%. Moreover, the growth in the test on UACC-257 melanoma was 28.3%; in the test with M14 melanoma, 23.8%; in the test with HCT-15 colon it was 11.8%; in the test with HT29 colon, 9.92% (active); in the test on SNB-75 CNS it was 40.2%; in the test on SNB-19 CNS, 29.9%. In addition, the growth is 7.14% (active) with U251 CNS; -16.2% (active) in the test with PC-3 prostate; 4.6% (active) in the test with SK-MEL-5 melanoma; 27.4% with UACC-62 melanoma; 7.41% (active) in the test on LOX IMVI melanoma; 49.2% in the test with SK-MEL-28 melanoma. Further, the growth with SK-MEL-2 melanoma was 16.2%.
